Results published in PubChem BioAssay AID1347416 (National Center for Advancing Translational Sciences (NCATS), 2020).
Among all 4,100 compounds or so, about 1,600 (39%) were called active. Roughly 25% stayed inconclusive and do not appear here. Calls come from the whole dose curve; as a rule, active = well fitted inhibition curve with a large enough effect; inconclusive = small, poorly fitted or top-dose-only effect; inactive = no such curve, though single readings can be large or run the other way. This is one part of the list.

Assay: qHTS Validation assay for Inhibitors of Plasmodium falciparum Dd2 growth in vitro; note: nearly all actives have a fitted effect of over 70% in size
Settings: P. falciparum Dd2 in RBCs, SYBR Green growth, 72 h; series mostly up to 28.7 µM
Procedure, shortened: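 P. falciparum Dd2-infected red blood cells (2.5% hematocrit, 0.3% parasitemia) grown 72 h at 37 °C under 5% O2 with compounds in a titration, 29 uM to 0.5 nM final. Growth read as SYBR Green-1 fluorescence after ~16 h lysis; artesunate 300 nM as positive control.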
Potency is the fitted concentration of half-maximal effect.

Row | SMILES | Potency
1 | O=C(c1cccs1)N1CCC(n2cc(-c3nc(-c4ccccc4)no3)nn2)CC1 | inactive
2 | CCCCn1c(=N)c(C(=O)NC2CCCCC2)cc2c(=O)n3cccc(C)c3nc21 | 1.5 µM (active)
3 | Cc1ccc(Cl)cc1N1CCN(Cc2cc3c(cc2O)CCC3)CC1 | 0.188 µM (active)
4 | CC(=O)Nc1cccc(C(=O)N2CCC3(CC2)N=C(c2ccc(C)cc2)NO3)c1 | 0.842 µM (active)
5 | COc1ccccc1N1CCN([C@H]2[C@@H]3OC[C@@H](O3)[C@@H](NCc3ccc(-c4ccccc4)cc3)[C@@H]2O)CC1 | 15 µM (active)
6 | Cc1ccc(-n2nc3n(c2=O)CCN(C(=O)c2cccc(Cl)c2)C3)cc1 | inactive
7 | CC1(c2ccccc2)N(Cc2cccnc2)C(=O)OC12CCN(Cc1ccccc1)CC2 (stereo not given) | 17.2 µM (active)
8 | COCc1cc(=O)n(CC(=O)NCc2cccc(OC)c2)c(N2CCOCC2)n1 | inactive
9 | COc1cccc(OC)c1CN1CCC2(CC1)CC(O)CCO2 (stereo not given) | inactive
10 | c1cnc(N2CCOCC2)c(OC2CCNC2)n1 (stereo not given) | 7.5 µM (active)
11 | Oc1ccc(Br)cc1-c1cc(-c2ccc(Cl)cc2)n[nH]1 | 2.66 µM (active)
12 | CCN(c1ccccc1)S(=O)(=O)c1cc(Br)cc2c1N(C(=O)C1CC1)CC2 | 2.99 µM (active)
13 | COc1cc(C2CC(=O)Nc3cc4c(cc32)OCCO4)cc(Br)c1OC (stereo not given) | 5.31 µM (active)
14 | O=C(NC1CCN(c2cc(-c3ccc(Cl)cc3)[nH]n2)C1)c1ccccc1 (stereo not given) | inactive
15 | O=C1C=C(c2cccc(CO)c2)C[C@@H](c2ccc(Cl)cc2)C1 | 3.76 µM (active)
16 | CC1(C)Cc2nc3sc4c(SCC(=O)O)ncnc4c3cc2CO1 | inactive
17 | CCc1cccc(NC(=O)C2CCN(C(=O)c3nnn4c3COC(c3ccc(C)cc3)C4)CC2)c1 (stereo not given) | inactive
18 | CCC(=O)N1CCCCCCN(C)C(=O)[C@@H]2CCC[C@@H]21 | inactive
19 | CCCN1CCN(CCCNC(=O)c2ccc3c(c2)sc2nc(-c4ccc(OCC)cc4)cn23)CC1 | 4.22 µM (active)
20 | Cc1ccc(CN2CCCN(Cc3ccncc3)C(c3ccccc3)CC(=O)NCC2)s1 (stereo not given) | 2.66 µM (active)
21 | Cc1ccc(CN2CCc3nc(C(=O)Nc4nc(C)cs4)oc3CC2)cc1 | inactive
22 | O=C(CC(c1ccc(F)cc1)c1cn(Cc2ccccc2)c2ccc([N+](=O)[O-])cc12)N1CCOCC1 (stereo not given) | 9.44 µM (active)
23 | Cc1ccc(CN2CCC(CNC(=O)c3cnn(-c4ccc(C)cc4)c3C3CCN(C(=O)OC(C)(C)C)CC3)CC2)cc1 | 8.41 µM (active)

Row | SMILES | Potency
24 | CC1(c2ccccc2)N(Cc2ccc(O)cc2)C(=O)OC12CCN(Cc1c[nH]c3ccccc13)CC2 (stereo not given) | 5.31 µM (active)
25 | CCN1CCN(c2cc(C)c3cc(NC(=O)/C=C/c4cccc(OC)c4OC)ccc3n2)CC1 | 5.96 µM (active)
26 | COc1ccc(-c2noc([C@@H]3CCCN3C(=O)Cc3ccccc3Cl)n2)cc1 | inactive
27 | O=c1cc(-c2ccccc2)c2ccc3c(c2o1)CN(Cc1cccc(Cl)c1)CO3 | 0.842 µM (active)
28 | Cc1ccc(S(=O)(=O)Nc2ccc(-c3cn4ccc(C)cc4n3)cc2)cc1 | 6.68 µM (active)
29 | CCC(C)(C)n1nnnc1C(c1cccnc1)N1CCN(c2cccc(C(F)(F)F)c2)CC1 (stereo not given) | 6.68 µM (active)
30 | O=C(NCc1ccco1)C1CCc2sc(C(=O)N3CCCCCC3)cc2C1 (stereo not given) | inactive
31 | Clc1ccc2c(N3CCCC3)ccnc2c1 | 3.76 µM (active)
32 | O=C(c1cccc(Cl)c1)N1CCC(c2nc3c(nnn3Cc3ccc(F)cc3F)c(=O)[nH]2)CC1 | 5.96 µM (active)
33 | CCN(CC)S(=O)(=O)c1ccc(NC(=O)CCc2c(C)nc3cc(-c4ccc(Cl)cc4)nn3c2C)cc1 | 4.73 µM (active)
34 | Cc1ccc(C(=O)N2CCc3cc(CNC(=O)CCc4ccccc4)ccc32)cc1 | inactive
35 | O=c1[nH]c(C2CCCN(Cc3ccc(F)cc3)C2)nn1-c1ccc(Cl)cc1 (stereo not given) | inactive
36 | Cc1ccncc1C(=O)N1CCCC(c2nnnn2C)C1 (stereo not given) | inactive
37 | CCOC(=O)C1=C(C)NC(=O)CC1c1cc(OC)c(OC)cc1Br (stereo not given) | 5.31 µM (active)
38 | O=C(Nc1ccccc1)N1CCC(N2CC(OCC3CC3)C23CCOCC3)CC1 (stereo not given) | inactive
39 | COC(=O)CNC(=O)N1CCCCC1c1nc(CCOc2cccc(C)c2)no1 (stereo not given) | inactive
40 | Cc1sc2nc(-c3ccccn3)[nH]c(=O)c2c1-c1ccccc1 | 13.3 µM (active)
41 | CCn1cc(C(=O)O)c(=O)c2cnc(N3CCN(C(=S)Nc4ccccc4)CC3)nc21 | 3.76 µM (active)
42 | O=C(CCl)N(c1ccccc1)c1c[nH]c2ccccc12 | 2.11 µM (active)
43 | CCCNC(=O)N1CCCCCNC(=O)CC1c1ccccc1 (stereo not given) | inactive
44 | Cc1cc(C)n(-c2nc3cc(Cl)ccc3nc2N2CCN(c3ccccc3F)CC2)n1 | inactive
45 | O[C@]1(c2ccccc2)CCN(Cc2ccncc2)C[C@H]1N1CCCC1 | 9.44 µM (active)
46 | CCOc1cc(C(=O)N2CCC(CC3CC(c4cccc(Br)c4)=NO3)(C(=O)NCC3CCCCC3)CC2)cc(OCC)c1OCC (stereo not given) | 1.68 µM (active)

Row | SMILES | Potency
47 | CCN(CC)C(=O)N1CCCCC1c1noc(COc2ccc(F)cc2)n1 (stereo not given) | inactive
48 | CN(C)C(=O)C1CN(C(=O)NC2CCCCC2)CC12CCOCC2 (stereo not given) | inactive
49 | O=c1cc(-c2ccncc2)oc2c(-c3ccccc3O)nccc12 | inactive
50 | COc1ccc(C(=O)NC2(C(F)(F)F)C(=O)NC(C)=C2C#N)cc1 (stereo not given) | inactive
51 | CC(C)(C)c1ccc(C(=O)Nc2ccc(-c3nc4cc(Cl)ccc4o3)cc2)cc1 | inactive
52 | COc1ccc(CN2CCCCCNC(=O)CC2c2ccccc2)cc1Cn1ccnc1 (stereo not given) | 9.44 µM (active)
53 | O=C(c1nnc(CN2CCC(F)(F)CC2)n1-c1cccnc1)N1CCC[C@@H]1C(c1ccccc1)c1ccccc1 | 15 µM (active)
54 | Clc1ccc2c(N/N=C/c3cccc(Br)c3)ccnc2c1 | 10.6 µM (active)
55 | COc1ccc(/C=C/C(=O)Nc2ccc3nc4c(c(Nc5ccccc5OC)c3c2)CCCC4)cc1 | 3.35 µM (active)
56 | CCOC(=O)c1[nH]c(C)c(CCC(=O)N2CCN(c3cc(Cl)ccc3C)CC2)c1C | 1.19 µM (active)
57 | COc1ccc(-c2csc(NC(=O)C(CC(=O)O)N3CCOCC3)n2)cc1 (stereo not given) | inactive
58 | Cc1cc(C)c(CNC(=O)c2cc(-c3ccnn3C)cc3c2OCCN3C(C)C)c(=O)[nH]1 | 15.3 µM (active)
59 | CCc1cc(=O)n(CC(=O)Nc2ccccc2OC)c(-c2ccccc2)n1 | inactive
60 | Cc1ccc(Oc2c(C(F)(F)F)oc3c(CN4CCC(C)CC4)c(O)ccc3c2=O)cc1 | 1.68 µM (active)
61 | Cc1nc2sc(C(=O)Nc3ccc(F)cc3)c(N)c2c(-c2ccc(Br)cc2)c1C(=O)Nc1ccc(Cl)cc1 | 8.41 µM (active)
62 | COc1ccc(C(=O)Nc2ccc([C@H]3OCC(=O)N(C(C)C)[C@@H]3CO)cc2)cc1 | inactive
63 | CCOC(=O)c1c(NC(=O)CSc2cn(CCNC(=O)c3cccc(C(F)(F)F)c3)c3ccccc23)sc2c1CCC2 | inactive
64 | CCN(CC)C(=O)[C@@H]1CCCN1[C@H](Cc1ccccc1)C(=O)NC | inactive
65 | CCOc1ccc(-c2nonc2NC(=O)COc2c(C)cc(C)cc2C)cc1OCC | inactive
66 | O=C1NCCCCCCN(C(=O)C2CCCC2)[C@H]2CCCC[C@@H]12 | inactive
67 | CCc1c(C)c2ccc3c(c2oc1=O)CN(Cc1ccccc1)CO3 | 2.11 µM (active)
68 | O=C(CCc1cc(Cl)no1)N1CCc2nc3cc(-c4ccccc4)[nH]n3c(=O)c2C1 | inactive
69 | CN(C)CC(O)COc1ccc(C(C)(C)c2ccc(OCC(O)CN(C)C)cc2)cc1 (stereo not given) | 8.41 µM (active)

Row | SMILES | Potency
70 | COc1ccc2[nH]c(C[C@@H]3C[C@@H](C(C)C)[C@H](CNCc4cccnc4)C=C3C)nc2n1 | 19.3 µM (active)
71 | Nc1nc(N)c2cc(Sc3ccc4ccccc4c3)ccc2n1 | 1.33 µM (active)
72 | COc1ccc(CNC(=O)N2CCCC(CN3CCCC3)CC2)cc1 (stereo not given) | inactive
73 | COCc1nc(C2CC(NC(=O)c3cc(-c4ccsc4)n[nH]3)C2)cc(=O)[nH]1 (stereo not given) | inactive
74 | NS(=O)(=O)c1ccc(CCNC(=O)c2ccc3nc(CCc4ccccc4)oc3c2)cc1 | inactive
75 | COc1cccc(C(=O)N2CCCC(Cc3noc(-c4ccncc4)n3)C2)c1 (stereo not given) | inactive
76 | COc1ccc(C)cc1NC(=O)N1CCCC2(C1)Nc1cccnc1NC2=NC1CCCC1 (stereo not given) | 6.68 µM (active)
77 | CCCS(=O)(=O)N1C[C@@H](COC)[C@H](c2nc(C)no2)C1 | inactive
78 | Cc1ccc(-c2nc(CN3CCCC3=O)no2)cc1 | inactive
79 | CC(C)c1ccccc1NC(=O)Cn1cccc1-c1nc(-c2ccc(F)cc2)no1 | 2.99 µM (active)
80 | CCOC(=O)c1[nH]c(Cc2[nH]c(C(=O)OCC)c(C)c2CCC(=O)OC)c(CCC(=O)OC)c1C | 5.31 µM (active)
81 | CCCOC(=O)c1ccc(-c2c(C)noc2-c2ccc(OC)cc2O)o1 | 1.88 µM (active)
82 | C[C@]1(CO)[C@H]2Cc3sc(NC(=O)c4cccc(F)c4)nc3[C@@H](CC(=O)N3CCOCC3)[C@]2(C)CC[C@H]1O | 8.41 µM (active)
83 | COc1cc(C2CC(=O)N(Cc3ccc(F)cc3)c3ccccc3S2)cc(OC)c1OC (stereo not given) | 2.11 µM (active)
84 | O=C(NCc1ccc2c(c1)OCO2)c1cnc2c(c1)N([S+](=O)([O-])c1cccnc1)CCC2 | inactive
85 | Oc1cccc(C(Nc2nccs2)c2ccc3cccnc3c2O)c1 (stereo not given) | 7.5 µM (active)
86 | CCS(=O)(=O)c1ccc2oc(Nc3cc(C)cc(C)c3)nc2c1 | inactive
87 | CC(C)(C)c1ccc(OCCn2ccccc2=O)cc1 | inactive
88 | CCCCCNc1nc2sc3c(c2c(=O)n1-c1cccc(Cl)c1)CCN(C)C3 | 7.5 µM (active)
89 | COc1ccc(-c2noc(CCCC(=O)O)n2)cc1 | inactive
90 | CCCN1C(CC(C)C)=NS(=O)(=O)c2cc(NC(=O)c3ccco3)ccc21 | 7.5 µM (active)
